Laboratory results from PubChem BioAssay (NCI).
Compounds without any hit were thinned out: in the full panel of roughly 83,000, 20% have a hit.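 Cell lines were cultured in 96-well plates, exposed to a single compound concentration, and assessed for percent growth 48 hours later.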 Unmarked numbers belong to inactive results. Calls of active or inactive are those of the source. Rule for the calls: active = growth percent below 10; inactive = the rest.

Tests used:
Test in all cases: NCI-60 one-dose screen, 48 h (100 = growth as untreated, 0 = no growth, -100 = all killed)
Conditions in all cases: 10 µM
[1] = tested on: NCI-H23 lung
[2] = tested on: NCI-H226 lung
[3] = tested on: NCI-H322M lung
[4] = tested on: HOP-62 NSCLC
[5] = tested on: NCI-H460 lung
[6] = tested on: NCI-H522 lung
[7] = tested on: A549/ATCC NSCLC
[8] = tested on: 786-0 renal
[9] = tested on: COLO 205 colon
[10] = tested on: DU-145 prostate
[11] = tested on: K-562 leukemia
[12] = tested on: MALME-3M melanoma
[13] = tested on: MDA-MB-231 breast
[14] = tested on: RXF 393 renal
[15] = tested on: SF-268 CNS
[16] = tested on: SF-295 CNS
[17] = tested on: SF-539 CNS
[18] = tested on: UACC-257 melanoma
[19] = tested on: M14 melanoma
[20] = tested on: HCT-15 colon

Structure (SMILES)	growth [1] [%]	growth [2]	growth [3]	growth [4]	growth [5]	growth [6]	growth [7]	growth [8] [%]	growth [9]	growth [10]	growth [11]	growth [12]	growth [13]	growth [14]	growth [15] [%]	growth [16]	growth [17] [%]	growth [18]	growth [19]	growth [20] [%]
N#Cc1ncc(Br)c(NC2CCCCCC2)n1	103	97.1%	105%	106%	116%	110%	89%	104	113%	103%	97.1%	145%	98%	95.2%	111	93.4%	99.5	95%	114%	92.3
COC(=O)C1=NNC(=S)N(c2cc(C)[nH]n2)C(=O)C1	99.1	99.7%	94.5%	115%	111%	103%	106%	96.9	116%	107%	93.7%	93.2%	110%	111%	102	96.3%	102	100%	102%	102
CC(C)(C)c1cc(Br)cc(C(C)(C)C)c1O	107	97.5%	96.7%	120%	117%	115%	91.1%	103	113%	113%	101%	103%	116%	101%	113	97.8%	104	104%	115%	105
Nc1ncnc2[nH]c(=O)[nH]c12	103	87.7%	103%	97.9%	95.5%	105%	118%	102	132%	99.5%	46.5%	104%	91.4%	22.1%	89	85.1%	87	103%	94.6%	96.3
CCOC(=O)C1(CC(C)C)CCOC1=O (stereo not given)	102	106%	104%	109%	103%	100%	94.8%	107	115%	105%	97.8%	101%	109%	118%	98.7	99.5%	97.7	97.7%	106%	96.7
CN(C)CCCn1c(=O)c2ccccc2c2cnc3[nH]ccc3c21	13.8	-0.537% (active)	9.79% (active)	-1.44% (active)	-6.21% (active)	-38.9% (active)	1.69% (active)	15.2	-31.3% (active)	-0.745% (active)	-10.9% (active)	-25.1% (active)	-11.2% (active)	5.57% (active)	21.1	12.4%	30.3	-20.6% (active)	-6.79% (active)	10.5
CC(=O)N1N=C(c2ccc(Cl)cc2)CC1c1sc(Cl)nc1Cl (stereo not given)	87.4	43.1%	62.9%	103%	107%	81%	78.5%	84.7	108%	74.7%	66.1%	94.8%	82.1%	80.5%	80.1	80.3%	104	91.9%	94.6%	96.3
S=C1SCC(c2ccccc2)S1 (stereo not given)	113	101%	111%	108%	114%	131%	102%	109	111%	125%	106%	118%	107%	105%	111	117%	95.7	89.6%	113%	100
COc1ccc(-c2ccc(-c3ccc(C(=N)N)cn3)o2)cc1	85.1	78.7%	77.6%	72.1%	82.2%	76.6%	69.5%	91.3	-41.2% (active)	88.6%	24.7%	39.4%	47.4%	85.7%	81.2	68.7%	79.7	62.8%	75.3%	59.8
O=C(Nc1ccc(Cl)c([N+](=O)[O-])c1)Nc1nc2ccccc2s1	64.5	86.4%	101%	90.1%	82%	36.1%	27.2%	90.3	108%	107%	74.9%	67.6%	86.2%	113%	106	71%	83.6	91.8%	88.7%	92.3
COc1cc(OC)cc(-c2cncn2-c2ccc(-c3nc4cc(OC)cc(OC)c4s3)cc2)c1	57.5	67.7%	82.8%	79.7%	51.3%	61.3%	45.4%	66	79.5%	78.1%	19.2%	48%	66.5%	58.1%	68.5	-22% (active)	62.6	82.4%	38.8%	48.4
COc1cc(CNCCCCCCN2C(=O)c3cccc4cccc(c34)C2=O)ccc1O	84	96.4%	67.3%	70.3%	78.1%	60.9%	64.3%	58.3	45.8%	80.9%	35.3%	36.3%	81.5%	52%	88.7	69%	85.3	89.4%	78.2%	74.7
COc1ccc(NC2=NC(C)(CO)CS2)cc1 (stereo not given)	97.1	103%	102%	94.6%	100%	-14.7% (active)	42.8%	105	117%	120%	98.7%	112%	97.5%	130%	103	109%	89.7	-25.7% (active)	101%	90.3
